Experimental data taken from PubChem BioAssay (NCATS).
Records with an inconclusive call do not appear. Active and inactive are the calls of the source. Calls follow the shape of the dose curve; as a rule, active = well fitted curve in the direction sought with a large enough effect; inconclusive = small, poorly fitted or top-dose-only effect, or another doubt; inactive = no such curve, though single readings can be large; an effect the other way counts as inactive or inconclusive.

Key:
[1] = MultiTox-Fluor Cytotoxicity Assay - LYMP1-002 - Dead Cells (AID 960); conditions: LYMP1-002 lymphoblastoid cells, dead-cell protease fluorescence; series mostly up to 46.1 µM;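 also: cells exposed to compound for 16 h at 37 °C; nearly all actives have a fitted effect of over 60% in size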
Summary of the method: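 Cells were plated, rested 5 hr, then treated with compound dilution series for 16 hr at 37 C. After adding substrate reagent and 60 min at room temperature, dead-cell protease fluorescence gave concentration-response curves fitted by the Hill equation.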

[2] = MultiTox-Fluor Cytotoxicity Assay - LYMP1-003 - Dead Cells (AID 961); conditions: LYMP1-003 lymphoblastoid cells, dead-cell protease fluorescence; series mostly up to 92.2 µM;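 also: cells exposed to compound for 16 h at 37 °C; nearly all actives have a fitted effect of over 70% in size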
Summary of the method: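 Acute toxicity is scored as increased dead-cell protease activity in human lymphoblastoid LYMP1-003 cells after 16 h compound exposure in complete culture medium. Activity is normalized to DMSO basal and 15 uM tetraoctylammonium bromide as full response.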

[3] = MultiTox-Fluor Cytotoxicity Assay - LYMP1-003 - Live Cells (AID 962); conditions: LYMP1-003 lymphoblastoid cells, MultiTox-Fluor live-cell protease fluorescence; series mostly up to 92.2 µM;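 also: cells exposed to compound for 16 hours at 37 °C; cytotoxic hits lower the live-cell protease signal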
Summary of the method: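 Acute cytotoxicity is scored as a drop in live-cell protease activity in human lymphoblastoid LYMP1-003 cells after 16 hr compound exposure at 37 C. AC50 values come from Hill-equation modelling of concentration-response data.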

[4] = Cell Viability - LYMP1-003 - Assay at 24 hr (AID 963); conditions: LYMP1-003 lymphoblastoid cell viability; series mostly up to 92.2 µM
Summary of the method: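 Cytotoxicity is scored as a concentration-dependent fall in ATP-linked luciferase signal in human lymphoblastoid LYMP1-003 cells treated 24 hr at 37 C in complete culture medium.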

[5] = Cell Viability - LYMP1-003 - Assay at 40 hr (AID 964); conditions: LYMP1-003 lymphoblastoid viability; series mostly up to 92.2 µM; also: nearly all actives have a fitted effect of over 60% in size
Summary of the method: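 Luminescent ATP signal (CellTiter-Glo) served as the viability read-out after 40 hr compound treatment of human lymphoblastoid LYMP1-003 cells at 37 C. Decreases in ATP were fitted with the Hill equation to give AC50.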

[6] = Cell Viability - LYMP2-003 (AID 965); conditions: LYMP2-003 lymphoblastoid cell viability; series mostly up to 92.2 µM;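 also: cells exposed to compounds for 24 h before reading; nearly all actives have a fitted effect of over 50% in size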
Summary of the method: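 Acute cytotoxicity is scored as a concentration-dependent drop in intracellular ATP, measured by luciferase luminescence in human lymphoblastoid cells treated for 24 hours at 37 C. AC50 values derive from Hill-equation modelling.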

[7] = Cell Viability - LYMP2-005 (AID 967); conditions: LYMP2-005 lymphoblastoid cell viability; series mostly up to 92.2 µM
Summary of the method: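 qHTS viability screen in LYMP2-005 cells: 24 h at 37 C with compound, ATP luminescence via CellTiter-Glo, AC50 from Hill curves.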

[8] = Cell Viability - LYMP2-009 (AID 968); conditions: LYMP2-009 lymphoblastoid cell viability; series mostly up to 92.2 µM; also: nearly all actives have a fitted effect of over 55% in size
[9] = Cell Viability - LYMP2-004 (AID 966); conditions: LYMP2-004 lymphoblastoid cell viability, qHTS; series mostly up to 92.2 µM; also: nearly all actives have a fitted effect of over 65% in size
Summary of the method: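 qHTS cytotoxicity: human lymphoblastoid line, 24 hr compound treatment, 37 C, complete medium. Viability read as cellular ATP via luciferase luminescence; tetraoctylammonium bromide served as positive control.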

[10] = target: Alpha-galactosidase (Coffea arabica) (UniProt Q42656); assay: Counterscreen for Glucocerebrosidase Inhibitors: qHTS Assay for Coffee Bean alpha-Galactosidase at pH 4.5 (AID 957); conditions: purified coffee bean alpha-galactosidase, fluorogenic substrate; series mostly up to 76.9 µM
Sequence of Alpha-galactosidase (Coffea arabica) (Q42656 whole entry, looked up): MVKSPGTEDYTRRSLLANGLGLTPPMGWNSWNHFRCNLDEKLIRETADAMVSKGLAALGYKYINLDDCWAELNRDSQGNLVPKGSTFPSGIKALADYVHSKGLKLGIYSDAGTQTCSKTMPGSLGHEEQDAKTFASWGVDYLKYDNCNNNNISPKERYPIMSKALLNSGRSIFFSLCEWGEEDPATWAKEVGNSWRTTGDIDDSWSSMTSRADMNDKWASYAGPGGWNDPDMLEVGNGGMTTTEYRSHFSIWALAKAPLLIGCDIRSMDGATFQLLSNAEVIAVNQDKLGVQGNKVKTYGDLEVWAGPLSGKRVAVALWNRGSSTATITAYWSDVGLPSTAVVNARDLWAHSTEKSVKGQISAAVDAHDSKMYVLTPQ
Summary of the method: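 Enzyme is added first (2 nM final), then compounds titrated from 0.7 nM to 77 uM, then 80 uM 4-methylumbelliferyl alpha-D-galactopyranoside; after 20 min at room temperature a pH 10 NaOH/glycine stop precedes fluorescence reading at 365/440 nm.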

Measured: Potency

Nc1ccc(Cl)cc1N
inactive: [1] | [2] | [3] | [4] | [5] | [6] | [7] | [8]

CCOCCOC(C)=O
inactive: [2] | [3] | [4] | [5] | [6] | [9] | [7] | [8]

COc1ccc(C(c2ccc(OC)cc2)C(Cl)(Cl)Cl)cc1
inactive: [2] | [3] | [4] | [5] | [6] | [9] | [7] | [8]

OCCCBr
inactive: [1] | [2] | [3] | [4] | [5] | [6] | [9] | [7] | [8]

O=C(O)C(Cl)Cl
inactive: [1] | [2] | [3] | [4] | [5] | [6] | [9] | [7] | [8]

Nc1ccc(Sc2ccc(N)cc2)cc1
inactive: [1] | [2] | [3] | [4] | [5] | [6] | [9] | [7] | [8]

CC(C)(O)C(=O)Nc1ccc([N+](=O)[O-])c(C(F)(F)F)c1
inactive: [2] | [3] | [4] | [5] | [6] | [9] | [7] | [8]

CC#C[C@]1(O)CC[C@H]2[C@@H]3CCC4=CC(=O)CCC4=C3[C@H](c3ccc(N(C)C)cc3)C[C@@]21C
inactive: [10]

COC(C)(C)CCCC(C)C/C=C/C(C)=C/C(=O)OC(C)C (configuration not stated)
inactive: [1] | [2] | [3] | [4] | [5] | [6] | [9] | [7] | [8]

CC(C)(Sc1ccc(CCN(CCCCC2CCCCC2)C(=O)NC2CCCCC2)cc1)C(=O)O
inactive: [10]

C1CCC(NC2CCCCC2)CC1
inactive: [1] | [2] | [3] | [4] | [5] | [6] | [9] | [7] | [8]

O=C(O)Cc1cnc[nH]1
inactive: [10]

O=C(O)CC[N+](=O)[O-]
inactive: [10]

C[C@]12N[C@H](Cc3ccccc31)c1ccccc12
inactive: [10]
